According to PubChem BioAssay:
Results filed as inconclusive are left out. Active and inactive are the calls of the source.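 The calls were made as follows, unless noted: active = normalized viability below 100% at a tested concentration; inactive = the rest.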

Experiments:
[1] = growth inhibition of DIPG glioma cells, dose response, cell-based, SU-DIPG-XVII, MIPE5.0, CellTiter-Glo, qHTS (AID 1347060; cut-off not given, nearly all actives have AC50 up to about 26 µM;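 also: cells exposed to compound for 48 hours before viability readout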); conditions: SU-DIPG-XVII viability, CellTiter-Glo ATP luminescence
[2] = growth inhibition of DIPG glioma cells, dose response, cell-based, SU-DIPG-XIII, MIPE4.0, CellTiter-Glo, qHTS (AID 1347061; cut-off not given, nearly all actives have AC50 up to about 37 µM;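 also: cells exposed to compound for 48 hours before readout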); conditions: SU-DIPG-XIII viability, CellTiter-Glo ATP luminescence
[3] = growth inhibition of DIPG glioma cells, dose response, cell-based, JHH-DIPG-1, MIPE4.0, CellTiter-Glo, qHTS (AID 1347062; cut-off not given, nearly all actives have AC50 up to about 27 µM;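 also: cells exposed to compound for two days before readout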); conditions: JHH-DIPG-1 viability, CellTiter-Glo ATP luminescence
[4] = growth inhibition of DIPG glioma cells, dose response, cell-based, SU-DIPG-IV, MIPE4.0, CellTiter-Glo, qHTS (AID 1347063; cut-off not given, nearly all actives have AC50 up to about 30 µM;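 also: compound exposure lasted 48 hours before the viability readout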); conditions: SU-DIPG-IV viability, CellTiter-Glo ATP luminescence
[5] = growth inhibition of DIPG glioma cells, dose response, cell-based, SU-DIPG-XIII, MIPE5.0, CellTiter-Glo, qHTS (AID 1347064; cut-off not given, nearly all actives have AC50 up to about 23 µM;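 also: cells exposed to compound for 48 hours before the viability read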); conditions: SU-DIPG-XIII viability, CellTiter-Glo ATP luminescence
[6] = viability loss in pontine glioma line – cell-based, SU-DIPG-XXV, MIPE5.0, CellTiter-Glo, qHTS, dose response (AID 1347065; cut-off not given, nearly all actives have AC50 up to about 26 µM;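 also: cells exposed to compound for 48 hours before ATP readout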); conditions: CellTiter-Glo ATP luminescence
[7] = JHH-DIPG-1 glioma cell viability, MIPE5.0 library, CellTiter-Glo luminescence, qHTS (AID 1347067; cut-off not given, nearly all actives have AC50 up to about 26 µM;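 also: cells exposed to compound for 48 hours before readout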); conditions: JHH-DIPG-1 glioma viability, CellTiter-Glo ATP luminescence
[8] = sensitizers of A549 cells to miR-34 induction, primary screen, imaging, A549 dox-inducible miR-34, nuclei and caspase counts (AID 1347080;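 active = compounds whose cell count with miR-34 switched on is under 0.7 times the count with it off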); conditions: A549 miR-34 inducible, Hoechst nuclei count, 48 h
[9] = modifiers of HSF1 nuclear foci, imaging, Selleck Cancer Library (AID 1347162; in the data active = plate-normalised HSF1 focus index below about 0.46); conditions: human cells, at 10 µM; SSMD: measured here: HSF1 foci SSMD mean; cell count: measured here: cell number; plate-normalised HSF1 focus index: stronger effect = lower value
[10] = survival rescue of mitochondrial mutant cells in low glucose, primary screen, MELAS cybrids, Rieske KO mouse fibroblasts, CellTiter-Glo (AID 1508586;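 active = mean z-score across replicates of 1.96 or higher in either the MELAS or the Rieske mutant cell line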;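 also: z relative to plate mean and SD of compound and empty wells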)
[11] = ovarian cancer cell viability with rucaparib, profiling panel, oncology-focused library, rucaparib conditional (AID 1508598); conditions: patient-derived ovarian cancer cells, CellTiter-Glo viability, 144 h, stronger effect = lower value

COc1c(C)cnc(Cn2cnc3c(Cl)nc(N)nc32)c1C
0.0158: z-score ([10]; Rieske KO mouse fibroblast survival, CellTiter-Glo 72 h)
inactive: fold change ([8]; stronger effect = lower value, cell number ratio, induced over uninduced) 0.993 | plate-normalised HSF1 focus index [9] 1.16 | viability ([11]; at 0.000305 µM, OCI-C5x cells, with rucaparib 10 µM, 100% = cells with rucaparib alone) 115% | viability ([11]; at 0.000305 µM, OCI-C5x cells, without rucaparib) 104% | viability ([11]; at 0.000305 µM, OCI-P5x cells, with rucaparib 20 µM, 100% = cells with rucaparib alone) 111% | viability ([11]; at 0.00122 µM, OCI-C5x cells, with rucaparib 10 µM, 100% = cells with rucaparib alone) 122% | viability ([11]; at 0.00122 µM, OCI-C5x cells, without rucaparib) 111% | viability ([11]; at 0.00122 µM, OCI-P5x cells, with rucaparib 20 µM, 100% = cells with rucaparib alone) 116% | viability ([11]; at 0.00122 µM, OCI-P5x cells, without rucaparib) 110% | viability ([11]; at 0.00488 µM, OCI-C5x cells, with rucaparib 10 µM, 100% = cells with rucaparib alone) 123% | viability ([11]; at 0.00488 µM, OCI-P5x cells, with rucaparib 20 µM, 100% = cells with rucaparib alone) 122% | viability ([11]; at 0.00488 µM, OCI-P5x cells, without rucaparib) 118% | viability ([11]; at 0.0195 µM, OCI-C5x cells, with rucaparib 10 µM, 100% = cells with rucaparib alone) 125% | viability ([11]; at 0.0195 µM, OCI-C5x cells, without rucaparib) 111% | viability ([11]; at 0.0195 µM, OCI-P5x cells, with rucaparib 20 µM, 100% = cells with rucaparib alone) 128% | viability ([11]; at 0.0195 µM, OCI-P5x cells, without rucaparib) 121% | viability ([11]; at 0.0781 µM, OCI-C5x cells, with rucaparib 10 µM, 100% = cells with rucaparib alone) 133% | viability ([11]; at 0.0781 µM, OCI-C5x cells, without rucaparib) 137% | viability ([11]; at 0.313 µM, OCI-C5x cells, without rucaparib) 127%
active: AC50 [1] 525 nM | AC50 [2] 1180 nM | AC50 [3] 187 nM | AC50 [4] 332 nM | AC50 [5] 1050 nM | AC50 [6] 742 nM | AC50 [7] 1050 nM | z-score ([10]; MELAS cybrid survival, CellTiter-Glo 48 h, stronger effect = higher value) 2.83 | viability ([11]; at 0.000305 µM, OCI-P5x cells, without rucaparib) 99.7% | viability ([11]; at 0.00488 µM, OCI-C5x cells, without rucaparib) 82.7% | viability ([11]; at 0.0781 µM, OCI-P5x cells, with rucaparib 20 µM, 100% = cells with rucaparib alone) 33.6% | viability ([11]; at 0.0781 µM, OCI-P5x cells, without rucaparib) 68.7% | viability ([11]; at 0.313 µM, OCI-C5x cells, with rucaparib 10 µM, 100% = cells with rucaparib alone) 98.4% | viability ([11]; at 0.313 µM, OCI-P5x cells, with rucaparib 20 µM, 100% = cells with rucaparib alone) 20.3% | viability ([11]; at 0.313 µM, OCI-P5x cells, without rucaparib) 9.78% | viability ([11]; at 1.25 µM, OCI-C5x cells, with rucaparib 10 µM, 100% = cells with rucaparib alone) 12.2% | viability ([11]; at 1.25 µM, OCI-C5x cells, without rucaparib) 15.4% | viability ([11]; at 1.25 µM, OCI-P5x cells, with rucaparib 20 µM, 100% = cells with rucaparib alone) 9% | viability ([11]; at 1.25 µM, OCI-P5x cells, without rucaparib) 7.18% | viability ([11]; at 5 µM, OCI-C5x cells, with rucaparib 10 µM, 100% = cells with rucaparib alone) 11.2% | viability ([11]; at 5 µM, OCI-C5x cells, without rucaparib) 10.3% | viability ([11]; at 5 µM, OCI-P5x cells, with rucaparib 20 µM, 100% = cells with rucaparib alone) 9.01% | viability ([11]; at 5 µM, OCI-P5x cells, without rucaparib) 6.09%
1960: cell count ([8]; measured here: total cells without miR-34 induction)
7350: cell count [9]
1.45: fold change ([8]; measured here: relative caspase fold change +Dox/-Dox)
1950: cell count ([8]; measured here: total cells with miR-34 induction, stronger effect = lower value)
4.45: SSMD [9]
